Compound activity: PubChem BioAssay, National Center for Advancing Translational Sciences (NCATS)
AmpC inh detg: AmpC beta-lactamase inhibition with detergent present | P00811 | AmpC hydrolysis of nitrocefin, absorbance 480 nm, 0.01% Triton | Potency, µM (highest dose often 114 µM), most hits filed as inhibitors | hit rate 0.041% among 370,000; note: nearly all actives have a fitted effect of over 25% in size
Target sequence (P00811 whole entry, looked up): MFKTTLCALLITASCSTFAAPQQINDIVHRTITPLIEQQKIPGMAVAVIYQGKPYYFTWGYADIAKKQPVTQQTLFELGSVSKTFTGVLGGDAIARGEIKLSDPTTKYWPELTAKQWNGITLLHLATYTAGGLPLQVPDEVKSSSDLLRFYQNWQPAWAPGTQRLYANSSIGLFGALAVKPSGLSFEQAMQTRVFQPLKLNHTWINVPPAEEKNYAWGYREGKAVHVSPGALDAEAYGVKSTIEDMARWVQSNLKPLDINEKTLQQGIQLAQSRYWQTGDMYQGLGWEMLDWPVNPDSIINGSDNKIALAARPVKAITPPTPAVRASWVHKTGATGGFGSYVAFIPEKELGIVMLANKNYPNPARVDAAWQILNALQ
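20 mM phosphate pH 7.0 + 0.01% (detergent screen) or 0.0001% Triton X-100; 5.3 nM AmpC reagent; cpd preinc 15 min RT; nitrocefin (800 uM stock) to start; A480 q20 s × 4 min; Activity was normalised to no-enzyme and no-compound control wells.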
Pf growth 48h: inhibits P. falciparum growth in the first generation, 48 h | Potency, µM (series often up to 28.7 µM), most hits filed as inhibitors | hit rate 5.9% among 310,000 | P. falciparum luciferase growth in erythrocytes, 48 h | AID 504832
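Erythrocytes infected with P. falciparum carrying an integrated firefly luciferase reporter (2% hematocrit, 0.1% parasitemia final) were exposed to compounds in RPMI 1640 with 0.5% Albumax at 37 C, 5% CO2. Growth inhibition was scored as reduced luminescence.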
Sm TGR inh: S. mansoni TGR enzyme inhibition | hit rate 3% among 360,000 | purified TGR, DTNB reduction, TNB absorbance 405 nm | Potency, µM (titrated, usually from 114 µM), usual class: inhibitors | Q962Y6; note: nearly all actives have a fitted effect of over 60% in size
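TGR 20 nM + NADPH 100 uM (dispensed conc.), cpd preinc 15 min RT; start with NADPH (500 uM addition) then DTNB (15 mM addition). Kinetic TNB absorbance, 405 nm filter. Four-parameter Hill fit across titration.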
SARS PLpro yeast: inhibitors of SARS-CoV papain-like protease in yeast; S. cerevisiae expressing SARS-CoV PLpro, growth rescue; Potency, µM (titrated, usually from 32.9 µM), hits mostly activators; hit rate 0.19% among 330,000; AID 485353; calls by dose curve; note: nearly all actives have a fitted effect of over 55% in size
Pf growth 96h: P. falciparum growth inhibition at 96 hours | P. falciparum luciferase reporter growth, 96 h | Potency, µM (doses to about 28.7 µM), usual class: inhibitors | hit rate 6.9% among 320,000
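Erythrocytes infected with luciferase-expressing P. falciparum were dispensed at 2% hematocrit and 0.05% parasitemia (final), then incubated with compounds 96 hours at 37 C in 5% CO2. Luminescence after detection reagent addition reported growth.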
AmpC inh no detg: inhibitors of E. coli AmpC beta-lactamase without detergent. P00811. AmpC nitrocefin hydrolysis, absorbance 480 nm, 0.0001% Triton. Potency, µM (series often up to 57.1 µM), most hits filed as inhibitors. hit rate 0.52% among 330,000. AID 485341; note: nearly all actives have a fitted effect of over 20% in size
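AmpC (5.3 nM in the dispensed reagent) in 20 mM phosphate pH 7.0 with 0.01% (detergent screen) or 0.0001% Triton X-100 was preincubated with compounds for 15 min at room temperature. Nitrocefin was then added from an 800 uM solution, and hydrolysis was followed at 480 nm.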
Of the large screens only hits and unclear results are named; the others gave an inactive call. This is a sample that favours compounds with a hit; in the whole collection about 12% have one here. Unless noted, calls come from the whole dose curve; as a rule, active = well fitted curve in the direction sought with a large enough effect; inconclusive = small, poorly fitted or top-dose-only effect, or another doubt; inactive = no such curve, though single readings can be large; an effect the other way counts as inactive or inconclusive.

O=C(Cn1nc(-c2ccccc2)c2ccccc2c1=O)Nc1ccccn1	none (no result: Pf growth 96h)
CCOC(=O)c1sc(=S)n(-c2ccccc2)c1N(C(C)=O)C(C)=O	none
O=C1c2ccccc2OC2(C=Cc3ccccc3O2)N1Cc1ccccc1 (centres undefined)	Pf growth 96h 4.1µM (no result: Pf growth 48h)
COCCN1C=C2C(=O)C(C)(OC(=O)C3CCCC3)C(=O)C(c3ccccc3)=C2C=C1CCCC(=O)OC (centres undefined)	Sm TGR inh 14.1µM, Pf growth 96h inconclusive
Cc1nc(CS(=O)(=O)c2ccc(Cl)cc2)sc1C(=O)O	none
CCOC(=O)c1ccc(Nc2cc(C)nc(-c3ccccc3)n2)cc1	Pf growth 48h 10µM
O=[N+]([O-])c1cccc(/C=C/c2nc3ccc([N+](=O)[O-])cc3[nH]2)c1	Pf growth 48h 2.94µM, Pf growth 96h 2.33µM
CC(=O)Cc1nsc(Nc2ccc3c(c2)OCCO3)n1	AmpC inh detg inconclusive, Pf growth 96h inconclusive
Cc1ccc(CN2CCC(NC(=O)c3ccccc3)CC2)cc1	none
Cc1cc(C)n2cc(CSc3ccc(Cl)cc3)nc2n1	none
COc1ccc(NC(=O)CCCCCn2nnc3ccccc3c2=O)cc1	none
N=c1c(C(=O)NCCN2CCOCC2)cc2c(=O)n3ccccc3nc2n1Cc1ccc(F)cc1	Pf growth 48h 9.28µM, Pf growth 96h 10.4µM
COc1ccc(C(C)=O)cc1Cn1nc(C)c([N+](=O)[O-])c1C	AmpC inh detg inconclusive, Pf growth 48h 18.5µM, Pf growth 96h inconclusive
COc1cccc(-c2ncc3ccccc3c2COC(=O)c2ccc(C(F)(F)F)cc2)c1	Pf growth 48h inconclusive, Pf growth 96h 2.94µM
Cc1ccc(NC(=O)c2cc(S(=O)(=O)N3CCC(C)CC3)cn2C)cc1Cl	none (no result: Pf growth 48h, SARS PLpro yeast, Pf growth 96h, AmpC inh no detg)
CC(C)(C#CC(=O)O)OOC(c1ccccc1)(c1ccccc1)c1ccccc1	Pf growth 48h 12µM, Pf growth 96h 8.3µM
COc1ccccc1NC(=S)N1C2CCC1CC(NC(=O)NC13CC4CC(CC(C4)C1)C3)C2 (centres undefined)	Pf growth 48h inconclusive, Pf growth 96h 4.7µM
CC(C)C(=O)N1CCC2(CC1)Oc1ccc(Cl)cc1C(=O)C21CC(c2ccccc2)=NO1 (centres undefined)	Pf growth 48h inconclusive, Pf growth 96h inconclusive
Cn1cc(C(=O)NC2CCCCC2)c(=O)c2cc(S(=O)(=O)N3CCCC3)ccc21	Pf growth 96h 8.3µM
COc1ccccc1N(C)S(=O)(=O)c1ccc(Cl)c(C(=O)NC2=NCCS2)c1	Pf growth 96h inconclusive
CC1(C)CC(=O)c2cc(OCC(=O)NCc3cccnc3)ccc2O1	Pf growth 96h 13µM
N=c1c(C(=O)NCCN2CCOCC2)cc2c(=O)n3ccccc3nc2n1CCCN1CCOCC1	Pf growth 48h inconclusive
COc1cc(C(=O)NC2CC(C)(C)CC(C)(C)C2)ccc1OC1CCN(C(C)=O)CC1	Pf growth 48h inconclusive, Pf growth 96h 9.28µM
COc1ccc([C@]23Cc4ccccc4C(O2)C2=C(CC4(CCCCC4)OC2=O)O3)cc1	Pf growth 48h inconclusive, Pf growth 96h inconclusive
C/C(CCN1CCCCc2nc(C)c(C)cc21)=N\OC[C@@H](O)[C@H]1O[C@@H]2OC(C)(C)O[C@@H]2[C@H]1O	none
COc1cccc(C(=O)/C=C/Nc2ccc(S(=O)(=O)Nc3nc(C)cc(C)n3)cc2)c1	AmpC inh detg inconclusive, Pf growth 96h 2.1µM
CCC1CCC(C(=O)NC(CCSC)C(=O)NCCc2ccc(S(N)(=O)=O)cc2)CC1 (centres undefined)	none
CCOc1cc(NC(=O)C2CC2)c(OCC)cc1NC(=O)c1ccccc1OCC	Pf growth 48h 5.9µM
